# Experimental data taken from the supplement of paper PMC5919970.
# Whole data set: some 2,000 compounds, median “fractional viability relative to vehicle” near 0.91, cut for the lowest 2% near 0.045. The full list was thinned out, with the lowest values kept by preference.
# Tested on: TYKNU
# Assay: fractional viability relative to vehicle; TYKNU is a high-grade serous ovarian cancer line; higher = less growth inhibition
# Conditions: 72 h
# Summary of the method: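 TYKNU control cells or lentiCRISPRv2 knockout derivatives were plated at 500 cells per well in duplicate into drug-stamped 384-well plates holding a ~2100-compound library at 2 or 10 μM. Culture was in RPMI 1640 with 10% FBS at 37 °C in 5% CO2, with 72 h of drug treatment. Viability was measured by Cell Titer Glo luminescence, and the averaged duplicate treatment wells were normalised to duplicate control wells at the same plate position.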
# [1] = 2uM, genotype: DNM1L knockout (sgDNM1L #1)
# [2] = 2uM, genotype: sgCTRLA1 (non-targeting control)
# [3] = 10uM, genotype: DNM1L knockout (sgDNM1L #1)
# [4] = 10uM, genotype: sgCTRLA1 (non-targeting control)
SMILES,fractional viability [1],fractional viability [2],fractional viability [3],fractional viability [4]
COc1cc2c(Nc3ccc(NC(=O)c4ccccc4)cc3)ncnc2cc1OCCCN1CCOCC1,0.862,0.959,0.266,0.22
COc1cc2c(Oc3ccc(NC(=O)C4(C(=O)Nc5ccc(F)cc5)CC4)cc3F)ccnc2cc1OCCCN1CCOCC1,0.628,0.631,0.0524,0.0418
COc1cc2nccc(Oc3ccc(NC(=O)C4(C(=O)Nc5ccc(F)cc5)CC4)cc3)c2cc1OC,1.15,1.17,0.615,0.64
CCN(C(=O)c1c(O)c2c(Cl)cccc2n(C)c1=O)c1ccccc1 [Laquinimod],1.22,1.14,0.958,1.08
"CC[C@H](Nc1ncnc2[nH]cnc12)c1nc2cccc(F)c2c(=O)n1-c1ccccc1 [CAL-101 (Idelalisib, GS-1101)]",0.947,1.11,0.863,0.971
CN(C)CC(=O)Nc1ccc2[nH]c(=O)c3ccccc3c2c1,0.84,1.06,0.74,1.03
Nc1nc(Nc2ccc3c(c2)CCC(N2CCCC2)CC3)nn1-c1cc2c(nn1)-c1ccccc1CCC2 (configuration not stated),0.343,0.242,0.0232,0.0259
CNC[C@@H](O)c1ccc(O)c(O)c1 [L-Adrenaline],0.842,1,0.784,0.91
CC(C)Oc1ccc(C(=O)N[C@H](CNC(=O)CN(C)C)Cc2ccc(-c3cn4cccc([C@H](C)O)c4n3)cc2)cc1Cl,0.413,0.508,0.29,0.438
Clc1cccc(-c2nnnn2Cc2cccnc2)c1Cl,0.755,0.927,0.755,0.73
CS(=O)(=O)Nc1ccc([N+](=O)[O-])cc1Oc1ccccc1 [Nimesulide],0.973,1.1,0.922,1.01
O=[N+]([O-])c1ccc2c(c1)S(=O)(=O)C=C2 [Stattic],0.0799,0.101,0.0327,0.0222
O=C(O)c1cc(=O)[nH]c(=O)[nH]1 [Orotic acid (6-Carboxyuracil)],0.916,1.04,1.02,1.12
COc1ccc([C@]2(C#N)CC[C@@H](C(=O)O)CC2)cc1OC1CCCC1 [Cilomilast],0.977,1.1,0.843,1.15
CCc1c(Cl)c(O)c(Cl)c(O)c1C(=O)O[C@H]1[C@H](O)[C@H](OC)[C@H](OC/C2=C\C=C\C[C@H](O)/C(C)=C/[C@H](CC)[C@@H](O[C@@H]3OC(C)(C)[C@@H](OC(=O)C(C)C)[C@H](O)[C@@H]3O)/C(C)=C/C(C)=C/C[C@@H]([C@@H](C)O)OC2=O)O[C@@H]1C [Fidaxomicin],0.741,0.893,0.494,0.0966
C[C@H]1O[C@@H](O[C@H]2[C@@H](O)C[C@H](O[C@H]3[C@@H](O)C[C@H](O[C@H]4CC[C@@]5(C)[C@H](CC[C@@H]6[C@@H]5C[C@@H](O)[C@]5(C)[C@@H](C7=CC(=O)OC7)CC[C@]65O)C4)O[C@@H]3C)O[C@@H]2C)C[C@H](O)[C@@H]1O [Digoxin],0.0546,0.0452,0.032,0.0309
CCS(=O)(=O)N1CCC([C@@H](C)n2c(C)c(C(=O)NCc3c(OC)cc(C)[nH]c3=O)c3ccccc32)CC1,0.746,0.93,0.908,0.836
NC(=O)NO [Hydroxyurea],0.92,1.14,0.948,1.16
CC(C)c1cnn2c(NCc3ccccc3)cc(NCCCCCCN)nc12,1.09,1.13,0.83,0.972
O=C(O)CCNC(=O)c1ccccc1 [Betamipron],0.922,1.11,0.923,0.986
O=C(O)c1ccccc1 [Benzoic Acid],0.793,0.98,0.581,0.958
CN(NC(=O)CC(=O)NN(C)C(=S)c1ccccc1)C(=S)c1ccccc1 [Elesclomol (STA-4783)],0.0609,0.0221,0.0751,0.0222
O=CN1CC/C(=C/c2ccc3c(c2)OCO3)C1=O,0.723,0.973,0.78,0.692
OC[C@H]1O[C@@H](OCCc2ccc(O)cc2)[C@H](O)[C@@H](O)[C@@H]1O [Salidroside],0.968,1.14,0.842,1.07
O=C(c1cc(Cc2n[nH]c(=O)c3ccccc23)ccc1F)N1CCN(C(=O)C2CC2)CC1,0.967,1.06,0.727,1.02
CCN1CCN(Cc2ccc(Nc3ncc(F)c(-c4cc(F)c5nc(C)n(C(C)C)c5c4)n3)nc2)CC1,0.289,0.473,0.0303,0.0236
C[N+](C)(C)C[C@H](O)CC(=O)[O-] [L-carnitine],1.12,1.14,0.8,1.07
Cc1nnc(C(=O)NC(C)(C)c2nc(C(=O)NCc3ccc(F)cc3)c(O)c(=O)n2C)o1 [Raltegravir (MK-0518)],0.979,1.07,0.879,1.06
